# Reference: PubChem BioAssay AID720706 (Broad Institute, 2013)
# About 5,500 (1.6%) of roughly 350,000 compounds were called active.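 Rule for the calls: active = significant combined selectivity score with lowered wild-type GFP, culture density cut under 30%, mutant RFP and density less affected; inactive = any of these conditions unmet.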 This excerpt belongs to a sample that is enriched for actives.
# Assay: GFP drop in mixed WT/humanized-ribosome E. coli culture – GFP/RFP fluorescence, OD600, single point, bacterial rRNA inhibitor project, primary screen (AID 720706)
# Conditions: E. coli WT GFP vs humanized-ribosome RFP mutants, 24 h; GFP signal change (wild-type ribosome): stronger effect = lower value, DMSO median 0, no signal -100; OD600 change: measured here: OD600 growth, DMSO median 0, no signal -100; RFP signal change: measured here: RFP humanized mutant strains, DMSO median 0, no signal -100, concentration not given here
Compound,GFP signal change (wild-type ribosome),OD600 change [%],RFP signal change [%]
O=C(NNC(=O)c1ccc2ccccc2c1)c1ccc(Cl)cc1,2.13% (inactive),11.3,-2.59
C[C@H](NC(=O)N(C)C[C@@H]1OCc2ccccc2-c2ccccc2C(=O)N([C@H](C)CO)C[C@@H]1C)c1ccccc1,-0.824% (inactive),6,-2.69
Cc1noc(C)c1COc1ccc(C(=O)NCCOc2ccccc2)cc1,-5.24% (inactive),-2.29,-0.784
COc1ccc(S(=O)(=O)Nc2ccc3c(c2)CC(=O)N([C@@H](C)CO)C[C@@H](C)[C@@H](CN(C)Cc2ccc(C(=O)Nc4ccccc4N)cc2)O3)cc1,-5.01% (inactive),-12,2.02
CCN(CC)S(=O)(=O)c1cc(C(=O)Nc2cc(S(=O)(=O)N3CCOCC3)ccc2N2CCCC2)ccc1F,-10.4% (inactive),-14.8,1.19
CCC(=O)Nc1ccc2c(c1)C(=O)N(C)[C@H]1CC[C@H](CC(=O)NCC3CCCCC3)O[C@H]1CO2,-0.704% (inactive),-0.374,-0.863
Cc1n[nH]c(C)c1S(=O)(=O)N1CCCC(C(=O)Nc2ccc(Br)cc2)C1 (centres undefined),-18.5% (active),-8.94,2.17
C[C@H](CO)N1C[C@H](C)[C@@H](CN(C)C(=O)Nc2cccc(F)c2)OCc2ccccc2-c2ccccc2C1=O,-0.679% (inactive),-1.43,0.291
C/C=C/c1cccc(-c2nc(C(=O)NCCN3CCCC3)cc3c2[C@@H](CCO)N([S@](=O)C(C)(C)C)C3)c1,6.3% (inactive),-2.18,-0.457
O=C(C1CCC1)N1CC(=O)N2[C@@H](CO)[C@@H](c3ccc(C#Cc4cccc(F)c4)cc3)[C@@H]2C1,-59.7% (inactive),-79.3,-12.2
COc1ccc(/C=C2\CCc3ccccc3C2=O)c(OC)c1OC,-21.9% (active),-16.9,-4.31
CCCNC(=O)N1CC2(CN(C(=O)C3CCCCC3)C2)c2c([nH]c3cc(OC)ccc23)[C@@H]1CO,-0.587% (inactive),-2.63,-0.961
Cc1nnc(N/N=C/c2ccccn2)[nH]c1=O,-26% (active),6.61,2.3
COc1ccc(NC(=O)CSc2nc(SC)ns2)c(OC)c1,-4.47% (inactive),-9.82,2.07
O=C(Nc1cc(F)ccc1F)N1CC(=O)N2[C@H](CO)[C@@H](c3ccc(-c4cccnc4)cc3)[C@@H]2C1,-12% (inactive),-3.71,-3.33
CCC(=O)Nc1ccc2c(c1)OC[C@@H](C)N(CC1CC1)C[C@H](C)[C@H](OC)CN(C)C2=O,1.22% (inactive),-0.6,-0.045
COCCNC(=O)/C(C#N)=C/c1nc(N(C)C)n(-c2ccc(F)cc2)c1Cl,23.8% (inactive),16.1,2.57
COc1ccc(-c2nc(N)ncc2-c2ccc(Cl)cc2)c(O)c1,-4.3% (inactive),-9.82,0.567
CN1C[C@@H]2[C@H](c3ccccc31)[C@@H](CO)N2C(=O)Nc1ccccc1,-1.61% (inactive),-4.19,-0.289
O=C(NCC[C@H]1CC[C@@H](NC(=O)c2ccncc2)[C@@H](CO)O1)Nc1ccc(Cl)cc1,-17.2% (inactive),-25.9,-0.789
Cc1noc(C)c1NC(=O)N(C)C[C@@H]1Oc2ccc(NC(=O)Nc3ccc(F)cc3)cc2C(=O)N([C@H](C)CO)C[C@@H]1C,1.48% (inactive),1.88,-0.103

Compound,GFP signal change (wild-type ribosome),OD600 change [%],RFP signal change [%]
CCOc1ccc(N2C(=O)Nc3ccccc3C2(O)C(=O)NCc2ccco2)cc1 (centres undefined),2.27% (inactive),2.6,0.0175
CC(=O)Nc1ccc(C=Cc2ccc([N+](=O)[O-])cc2)cc1,2.45% (inactive),3.79,-1.71
CCCC#Cc1ccc([C@@H]2[C@@H](CO)N3C(=O)CN(C(=O)Nc4ccc(F)cc4)C[C@@H]23)cc1,-0.84% (inactive),-38.9,19.5
CO[C@@H]1CN(C)C(=O)c2cc(NS(=O)(=O)c3ccc(C)cc3)ccc2OC[C@H](C)N(Cc2nccs2)C[C@@H]1C,-2.96% (inactive),-14.7,7.3
COc1ccc(S(=O)(=O)Nc2ccc3cn[nH]c3c2)cc1[N+](=O)[O-],3.58% (inactive),9.25,-2.09
Cn1c(CNC(=O)c2ccco2)nnc1SCC(=O)N1CCN(c2ccccc2)CC1,4.73% (inactive),14.2,-0.921
CNC(=O)c1ccsc1NC(=O)c1ccc(S(=O)(=O)N2CCc3ccccc32)cc1,-14% (active),-3.21,-0.575
Cc1ccc(NC(=O)N2CCC(c3nc4c(nnn4Cc4c(F)cccc4Cl)c(=O)[nH]3)CC2)cc1,-32.9% (active),-18.6,-4.28
COc1ccc(CN(C)C[C@H]2Oc3ccc(NS(=O)(=O)c4ccc(Cl)cc4)cc3CC(=O)N([C@@H](C)CO)C[C@H]2C)cc1,-45.9% (active),-36.8,-1.42
CC(C)NC(=O)N(C)C[C@H]1Oc2ccc(NS(C)(=O)=O)cc2C(=O)N(C)C[C@@H]1C,2.01% (inactive),2.51,-2.3
C[C@H](CO)N1C[C@H](C)[C@@H](CN(C)Cc2ccc3c(c2)OCO3)OCCCC[C@H](C)Oc2ccc(NC(=O)Nc3ccc(C(F)(F)F)cc3)cc2C1=O,7.88% (inactive),-5.08,3.82
COc1ccc(C#Cc2ccc([C@H]3[C@@H](CO)N4CCCCN(S(=O)(=O)c5cn(C)cn5)C[C@H]34)cc2)cc1,-58.4% (inactive),-77.4,-16.4
COCC(=O)N1CC(=O)N2[C@H](C1)[C@H](c1ccc(C#CC3CCCCC3)cc1)[C@@H]2CO,2.23% (inactive),2.33,1.49
Cc1ccc(S(=O)(=O)N[C@H]2CC[C@@H](CC(=O)NCCCN(C)C)O[C@H]2CO)cc1,4.5% (inactive),5.89,-1.14
Cc1ccc(O)c(NC(=S)NC(=O)COc2ccc(Br)cc2)c1,-23.6% (active),-13.5,6.14
O=C(C[C@H]1CC[C@@H](NC(=O)Cc2ccccn2)[C@H](CO)O1)NCCc1ccccc1,-0.355% (inactive),-12,-1.51
C[C@@H]1CN([C@H](C)CO)S(=O)(=O)c2ccc(-c3ccccc3)cc2O[C@@H]1CN(C)C(=O)CC1CC1,-1.82% (inactive),-12.8,1.01
Cc1cc(Nc2ccc(Br)cc2)nc2ccccc12,-50.8% (active),-41,-13.6
O=C1NCCOCc2cn(nn2)CC[C@@H]1Cc1ccccc1,4.08% (inactive),6.55,-0.105
C[C@@H]1CN([C@H](C)CO)C(=O)c2cc(NC(=O)Cn3cnnn3)ccc2O[C@@H]1CN(C)Cc1ccc(C(F)(F)F)cc1,-1.05% (inactive),-5.5,-0.189
CC(C)NC(=O)Nc1ccc2c(c1)C(=O)N([C@@H](C)CO)C[C@@H](C)[C@H](CN(C)Cc1ccc(Cl)c(Cl)c1)O2,-11.4% (inactive),-58.1,26

Compound,GFP signal change (wild-type ribosome),OD600 change [%],RFP signal change [%]
CCc1ccc(NC(=O)N2CCc3ccccc3C2)cc1,-10.5% (inactive),-10.6,-3.21
C[C@H](CO)N1C[C@H](C)[C@H](CN(C)Cc2ccccc2)OCCCC[C@H](C)Oc2ccc(NC(=O)CCC(F)(F)F)cc2C1=O,-1.2% (inactive),-5.79,-1.47
O=[N+]([O-])c1cc(Br)c(O)c(/C=N/Nc2nc3ccccc3s2)c1,-26.6% (active),-18.1,3.75
CC(C)c1ccc(NC(=S)NC2CC3C=CC2C3)cc1 (centres undefined),-37.3% (inactive),-66.8,0.867
c1ccc(C(=NNc2nc3ccccc3s2)c2ccccn2)cc1,-3.87% (inactive),-7.96,1.5
CN(C)CCN(C(=O)C1=COCCO1)c1nc2ccc(Cl)cc2s1,2.56% (inactive),-1.62,-1.96
C[C@H](CO)N1C[C@H](C)[C@@H](CN(C)C(=O)c2ccncc2)Oc2cc(/C=C/c3ccccc3)ccc2S1(=O)=O,-0.655% (inactive),-10,0.748
COC(=O)C1=C(C)N(Cc2ccc(C(F)(F)F)cc2)C(=NCc2ccc(C(F)(F)F)cc2)NC1c1cccc(Cl)c1 (centres undefined),-29.5% (active),-8.48,10.4
COCCNc1cc(-c2ccccc2)nc2cc(-c3cccc(F)c3)nn12,-14.8% (active),8.3,-4.74
COc1ccc2c3c(n(C)c2c1)[C@@H](CO)N(Cc1ccccc1OC)CC31CN(CC2CCOCC2)C1,2.13% (inactive),1.76,-0.161
CCOC(=O)C(=Cc1ccccc1)C(=O)c1ccccc1,-45.9% (active),-44.3,-8.34
C/C=C/c1cnc2c(c1)C(=O)N([C@H](C)CO)C[C@H](C)[C@H](CN(C)C(=O)c1cccc(F)c1)O2,2.26% (inactive),2.83,-3.73
CC(=O)O[C@]1(C(C)=O)CC[C@H]2[C@@H]3C=C(C)C4=CC(=O)CC[C@]4(C)[C@H]3CC[C@@]21C,-55.8% (inactive),-76.8,-10.6
C[C@@H]1CN([C@H](C)CO)S(=O)(=O)c2ccc(C3=CCCC3)cc2O[C@H]1CN(C)Cc1ccccc1F,-1.53% (inactive),5.49,-3.33
CNC[C@@H]1Oc2c(NC(=O)Nc3ccc(F)cc3)cccc2C(=O)N([C@@H](C)CO)C[C@@H]1C,0.51% (inactive),5.77,-0.32
Cc1ccc(-c2c[n+](CC(=O)Nc3ccccc3)c3n2CCC3)cc1,-22.1% (active),-5.22,8.16
N#Cc1cccc(C(=O)NCC2CCN(C(=O)C(=O)c3cc4ccccc4o3)CC2)c1,-2.59% (inactive),-1.64,-0.945
O=S(=O)([N-]c1nc2ccccc2nc1-[n+]1ccc(Cc2ccccc2)cc1)c1ccc(Br)s1,-29.2% (active),-18.6,-0.481
N#Cc1ccc(CSc2ncccn2)cc1,-4.06% (inactive),-1.11,-0.806
CCC(C)CN1C(=O)CN(S(C)(=O)=O)CC1(C)C(=O)Nc1ccc2c(c1)OCCO2 (centres undefined),11.4% (inactive),6.25,0.462
CCNC(=O)[C@@H]1[C@@H](CO)[C@@H]2Cn3c(ccc(-c4ccncc4)c3=O)[C@@H]2N1Cc1cc(F)ccc1F,2.37% (inactive),8.82,1.07
